From PubChem
The list is not random: actives were taken first. Their share in the collection is about 1.6%.
Hsp70 activator = Hsp70 transcriptional activation, primary screen. 200,000 compounds, 0.04% hits. activation, % at 10 µM. HeLa Hsp70 promoter luciferase reporter, luminescence; scaled: vehicle 0, proteasome-inhibitor control 100%;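 active = activation above the mean across all tested compounds plus 3 SD, cutoff set per campaign, cut at about 5.5% in these data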;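 also: 100% = MG132 at 30 µM as the positive control and 0% = DMSO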
p97 inhibitor = human p97 ATPase inhibition; P55072; recombinant p97 ATPase, Kinase-Glo ATP luminescence, 3 h; inhibition, % at 8 µM; 220,000 compounds, 0.42% hits; AID 1481; in the data active = inhibition above about 15%;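 also: 0% = DMSO vehicle and 100% = wells lacking enzyme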
Target sequence (P55072 whole entry, looked up): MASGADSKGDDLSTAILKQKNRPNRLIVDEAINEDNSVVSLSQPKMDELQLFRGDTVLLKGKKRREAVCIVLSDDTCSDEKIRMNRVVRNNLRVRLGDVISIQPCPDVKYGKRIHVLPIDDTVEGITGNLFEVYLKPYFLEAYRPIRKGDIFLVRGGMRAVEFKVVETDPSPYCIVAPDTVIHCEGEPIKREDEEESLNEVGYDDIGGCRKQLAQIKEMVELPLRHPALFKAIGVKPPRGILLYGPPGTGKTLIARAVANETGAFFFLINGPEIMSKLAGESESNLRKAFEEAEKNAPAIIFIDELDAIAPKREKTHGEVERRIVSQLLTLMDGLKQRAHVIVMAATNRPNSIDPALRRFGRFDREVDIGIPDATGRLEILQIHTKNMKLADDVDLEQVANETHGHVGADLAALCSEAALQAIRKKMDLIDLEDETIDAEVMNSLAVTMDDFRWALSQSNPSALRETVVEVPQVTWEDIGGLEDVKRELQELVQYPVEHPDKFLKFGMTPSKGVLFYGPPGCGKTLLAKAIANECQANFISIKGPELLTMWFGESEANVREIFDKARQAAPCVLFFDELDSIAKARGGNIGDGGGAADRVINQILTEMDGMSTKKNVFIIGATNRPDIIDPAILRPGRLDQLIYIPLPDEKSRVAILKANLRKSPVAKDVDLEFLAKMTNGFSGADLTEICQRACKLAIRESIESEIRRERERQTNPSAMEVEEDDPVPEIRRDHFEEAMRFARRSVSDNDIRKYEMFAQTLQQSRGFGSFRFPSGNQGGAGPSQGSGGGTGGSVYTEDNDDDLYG
Wee1 stabilizer = human Wee1 degradation inhibition, primary screen. P30291. HeLa Luc-Wee1K328M stability, luciferase luminescence; 100% = proteasome inhibitor MG132 effect. reporter increase, % at 5 µM. 220,000 compounds, 1.2% hits;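 active = activation above the mean of all tested compounds plus 3 SD, set per screening run, cut at about 8.8% in these data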;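 also: cells exposed to compound for 20 h before luminescence read; 0% = DMSO alone and 100% = MG132 at 30 µM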
DTT redox prof = compounds producing H2O2 with reducing agent – biochemical, NIH compound library profiling, artefact control for MLSCN library redox annotation, primary screen; DTT-dependent redox cycling H2O2, phenol red/HRP absorbance; 100% = 100 µM peroxide control, 0% = buffer; activation, % at 10 µM; 200,000 compounds, 0.03% hits; AID 878;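 active = activation of at least 50% relative to the plate's high and low controls in the primary single-dose screen; inactive = activation below 50%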;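 also: compound incubated with DTT at 0.8 mM final as the reducing agent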
HSV augment = increases HSV replication in cells; HSV replication augmentation in cells, fold increase; maximum fold increase; 220,000 compounds, 0.005% hits; AID 1956; in the data active = maximum fold increase above about 1.5; inconclusive = no clear call, values can overlap the other calls; tested in PC3 cells
Wee1 degr conf = confirmation of human Wee1 degradation inhibitors. shares compounds with Wee1 stabilizer. HeLa Luc-Wee1K328M degradation, luminescence; vehicle 0%, proteasome-blocked wells 100%. activation, % at 5 µM. 1,100 compounds, 4% hits. AID 1410; in the data active = activation above about 8.9%
* = called active by the depositor; i = inactive; ? = inconclusive; nt = not tested or not shown.

SMILES	Hsp70 activator	p97 inhibitor	Wee1 stabilizer	DTT redox prof	HSV augment	Wee1 degr conf
S=C(NCc1ccco1)Nc1ccc(Oc2ccccc2)cc1	0	-6	11*	7	i	-1
Cc1ccccc1NC(=O)c1cc(C(=O)c2cc(Cl)ccc2O)cn(-c2ccccc2C)c1=O	0	4	14*	0	i	0
O=C(Nc1ccc(O)cc1)/C(=C/c1ccco1)NC(=O)c1ccccc1	nt	4	12*	nt	i	2
CN(C(=O)CSc1nnc2ccccn12)c1c(N)n(Cc2ccccc2)c(=O)[nH]c1=O	0	2	1	0	i	nt
CCN1CCN(C(=O)c2ccc(OC)c(S(=O)(=O)Nc3ccc(C)cc3)c2)CC1	0	1	-2	0	i	nt
CCNc1nc(Cl)nc(NCc2ccccc2)n1	0	3	-2	-4	i	nt
O=C1CC(C(=O)Nc2ccccc2)N=C(N2CCOCC2)N1 (configuration not stated)	0	-7	11*	0	i	4
CCCCN1C(=O)NC(NC(=O)c2ccco2)(C(F)(F)F)C1=O (configuration not stated)	0	5	17*	2	i	2
CC12CCC(=O)N1C(C(=O)OCC(=O)Nc1ccc(Cl)c(Cl)c1)CS2 (configuration not stated)	0	-3	21*	0	i	-3
O=C(NCCCn1ccnc1)c1cnn2c1NC(c1ccccc1)CC2C(F)(F)F (configuration not stated)	0	-5	1	0	i	nt
COc1ccccc1CNCC(=O)Nc1ccc(C(F)(F)F)cc1	nt	0	12*	nt	i	0
COc1ccc(-c2nc(CCl)cs2)cc1	0	3	12*	1	nt	3
CN(Cc1cnccn1)Cc1nc(Cc2ccccc2F)no1	1	3	1	1	i	nt
Oc1cccc2ccc[n+](CC(O)Cn3c4ccccc4c4ccccc43)c12 (configuration not stated)	0	3	18*	0	i	-1
CCN(C(=O)CN1CCCCC1)C1(C)C(=O)c2ccccc2C1=O	0	6	-2	1	i	nt
O=C1NCCCC1C(=O)N/N=C/c1cccc(O)c1 (configuration not stated)	0	1	3	0	i	nt
CN(NS(=O)(=O)c1ccc(Cl)cc1)c1nc(C(F)(F)F)nc2ccccc12	-1	6	3	-1	nt	nt
CC(=O)C1=C(O)CCC1=N	0	4	1	0	i	nt
Cc1cccc(-n2cc(-c3ccccc3)c3c(NN4CCOCC4)ncnc32)c1	0	-2	24*	0	i	1
CC(/C=C/C=C/c1ccccc1)=N\NC(=O)c1cccnc1	0	3	0	0	i	nt
COc1cc(/C=N/NC(=O)c2ccc(CSc3nncn3C)cc2)cc(OC)c1O	0	3	11*	-1	i	-2
COc1cc(C(=O)Nc2nc3ccccc3[nH]2)ccc1OC(F)F	nt	9	12*	nt	i	6
CCN1CCN(Cc2cccc(Oc3ccc(Cl)cc3)c2)CC1	-1	-3	-2	0	i	nt
NS(=O)(=O)c1ccc(CCNC(=O)CSc2cccs2)cc1	0	4	1	1	i	nt
CC(=O)NC1=NN(C(C)=O)C(c2ccc(C)cc2)S1 (configuration not stated)	0	4	12*	-2	i	0
SMILES	Hsp70 activator	p97 inhibitor	Wee1 stabilizer	DTT redox prof	HSV augment	Wee1 degr conf
O=C(NCCCN1CCOCC1)c1ccc(Br)s1	0	2	0	1	i	nt
COC(CNC(=O)Cc1c(C)nc2c(-c3ccccc3)c(C)nn2c1C)OC	0	-4	-1	0	i	nt
CCOC(=O)N1CCC(NC(=O)c2cc(S(=O)(=O)N3CCc4ccccc43)cn2C)CC1	0	1	-2	0	i	nt
CCN(CC)S(=O)(=O)c1ccc(C(=O)NCCc2ccccn2)cc1	0	0	12*	-1	i	9.3*
O=C(NCc1cccnc1)c1cnc2sccn2c1=O	0	0	3	-1	i	nt
O=C(/C=C/c1ccc(Br)cc1)c1ccc(NC2=NCCCS2)cc1	0	5	12*	0	i	6
CC(C)N1CCC(N2CCN(Cc3ccc(Oc4ncccn4)cc3)CC2CCO)CC1 (configuration not stated)	nt	11	13*	nt	i	0
